Screening data: PubChem BioAssay, National Center for Advancing Translational Sciences (NCATS)
HEK293 viab: reduces viability of HEK-293 SNCA reporter cells | HEK-293-SNCA-luc viability, GF-AFC fluorescence, 24 h | Potency, µM (highest dose often 57.1 µM), usual class: cytotoxic | 150,000 tested, 0.12% active | AID 1671193; note: nearly all actives have a fitted effect of over 30% in size
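Cytotoxicity counterscreen: after 24 h compound treatment of genome-edited SNCA-luciferase HEK-293 cells, live-cell protease substrate GF-AFC read by fluorescence after 30 min; activity scaled between DMSO (0%) and medium-only (-100%), curves Hill-fitted.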
HEK cytotox: kills HEK 293 cells; HEK 293 viability, ATP luminescence (CellTiter-Glo), 48-72 h; Potency, µM (top dose mostly 115 µM), hits mostly inhibitors; 94,000 tested, 6.6% active; AID 1345083; note: nearly all actives have a fitted effect of over 60% in size
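Pintool-delivered compounds were incubated with HEK 293 cells (250 cells/well) at 37 degree Celsius for 48 or 72 hr. ATP-dependent luminescence (CellTiter-Glo) then reported remaining viable cells.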
NIH3T3 tox: NIH 3T3 cell cytotoxicity | 94,000 tested, 4.3% active | NIH 3T3 viability, CellTiter-Glo ATP luminescence, 48-72 h | AID 1345082 | Potency, µM (series often up to 96.7 µM), most hits filed as inhibitors; note: nearly all actives have a fitted effect of over 55% in size
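Cytotoxicity is measured as loss of cellular ATP: NIH 3T3 cells (400/well) are exposed to compound for 48 or 72 hr at 37 °C, then CellTiter-Glo luminescence is imaged after 10 min at room temperature.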
Luciferase inh: blocks purified firefly luciferase enzyme activity; Potency, µM (doses to about 115 µM), hits mostly inhibitors; 76,000 tested, 2.5% active; purified P. pyralis luciferase, luminescence, biochemical; P08659; note: nearly all actives have a fitted effect of over 65% in size
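Cell-free enzyme assay, 10nM P. pyralis luciferase, luciferin and ATP each at 10uM. Inhibition profiled over a 6-point titration, read as luminescence.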
SNCA expr inhib: inhibitors of alpha-synuclein (SNCA) gene expression | Potency, µM (series often up to 57.2 µM), actives largely listed as inhibitors | AID 1671194 | 140,000 tested, 0.17% active | HEK-293 SNCA-luciferase knock-in, luminescence, 24 h; note: nearly all actives have a fitted effect of over 45% in size
NPR1 antag: human Npr1 receptor antagonism; P16066; Potency, µM (doses to about 46.3 µM), usual class: inhibitors; HEK293 hNpr1 GloSensor cGMP, ANP-stimulated luminescence; 76,000 tested, 1.6% active; AID 1347048; calls by dose curve; note: nearly all actives have a fitted effect of over 60% in size
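Compound pre-incubated 30 min at room temperature on GloSensor-loaded HEK293 cells stably carrying hNpr1 and the pGS-40F cGMP biosensor. Stimulation uses hNppA at 0.1 nM final; luminescence is taken at baseline and 20 min post-agonist.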
Large screens that a line does not name were inactive; ! = a repeat was not active. Shown are actives, neighbours in structure and some others; about 7.4% of the full set was active somewhere. Unless noted, calls come from the whole dose curve; as a rule, active = well fitted curve in the direction sought with a large enough effect; inconclusive = small, poorly fitted or top-dose-only effect, or another doubt; inactive = no such curve, though single readings can be large; an effect the other way counts as inactive or inconclusive.

COc1ccc(-c2noc([C@@H]3CCCN3C(=O)c3cc(C)cc(C)c3)n2)cc1OC	HEK cytotox 31.6µM, NIH3T3 tox inconclusive
CN(C)C(=O)CCN1CCOC(CC(c2ccccc2)c2ccccc2)C1 (stereo not given)	none
OCC1(CN2CCCC2)CCN(C/C=C/c2ccccc2)CC1	HEK cytotox 35.5µM, NIH3T3 tox inconclusive
COC1CCC12CCN(Cc1ccc(C#N)cc1)CC2 (stereo not given)	none
O=C(C1CCCCCC1)N1CCC(n2cc(C3CCCCC3)nn2)CC1	HEK cytotox 89µM, NIH3T3 tox inconclusive, NPR1 antag inconclusive
CCc1nnc([C@@H]2CC(F)(F)CN2C(=O)c2noc(C)c2COC)o1	none
COc1ccc(-c2ccccc2NC(=O)C2CCCN(C3CCOCC3)C2)cc1 (stereo not given)	none
CN(C)c1cc(=O)c2ccnc(Nc3cccnc3)c2o1	NIH3T3 tox 79.4µM
CCc1nn(-c2ccc(F)cc2)c(Oc2ccccc2)c1CCC(=O)NCC1CCCO1 (stereo not given)	HEK293 viab inconclusive, HEK cytotox 40µM, NIH3T3 tox 32µM, NPR1 antag inconclusive
COCCN1C(=O)[C@@H]2C[C@@H](CN2Cc2ccc(OC(F)(F)F)cc2)Oc2ccccc21	HEK cytotox inconclusive, NIH3T3 tox inconclusive
COC(=O)[C@@H]1Cc2c([nH]c3ccccc23)[C@@H]2C[C@@H](NC(C)C)C[C@@H](c3ccc(F)cc3)N12	HEK cytotox 28µM, NIH3T3 tox 28µM
O=C(c1nc2cccnc2n(C2CCCC2)c1=O)N1CCOCC1	none (no result: Luciferase inh, NPR1 antag)
COCCN[C@@H]1C[C@@H]2c3[nH]c4ccccc4c3C[C@@H](C(=O)OC)N2[C@H](c2ccc(C(F)(F)F)cc2)C1	HEK cytotox 35µM, NIH3T3 tox 45µM
O=C(c1ccc(C(F)(F)F)cc1)N1CCc2nc(-c3ccc(Cl)cc3)nc(-c3ccccc3)c2C1	HEK cytotox 20µM
COc1ccnc(-c2nnc3ccc(NC4CCOCC4)nn23)c1	NIH3T3 tox 79µM
c1ccc(N2CCN(Cc3cc(CC4(NC5CCOCC5)COC4)no3)CC2)cc1	none
O=C1NC(=NC2CCCCC2)C2(CCN(Cc3ccc(F)cc3)C2)N1c1cc(F)cc(F)c1 (stereo not given)	HEK293 viab inconclusive, HEK cytotox inconclusive, NIH3T3 tox 31.6µM, SNCA expr inhib inconclusive (no result: Luciferase inh, NPR1 antag)
Cc1nc2cccnc2n1CC1CCCN(S(=O)(=O)Cc2ccc(Cl)cc2)C1 (stereo not given)	HEK cytotox 32µM, NIH3T3 tox inconclusive, NPR1 antag inconclusive
O=C(Cc1c(F)cccc1Cl)NC1CCc2n[nH]c(=O)n2CC1 (stereo not given)	none
Cc1nc(N2CCC(C(=O)NCc3ccccc3Cl)CC2)cc(C(F)(F)F)n1	HEK cytotox inconclusive, NIH3T3 tox inconclusive, NPR1 antag inconclusive
CCCNC(=O)C1COC2(CCC(C)CC2)N1C(=O)c1ccc(Cl)c(Cl)c1 (stereo not given)	HEK cytotox inconclusive, NIH3T3 tox inconclusive
Cc1ccc(C(=O)NC2CCCN(Cc3cccc(-c4ccc(C)c(Cl)c4)c3)C2)cc1 (stereo not given)	none (no result: Luciferase inh, NPR1 antag)
CCc1cccc2c(C(CC(=O)NCc3ccco3)c3ccc(C)cc3)c[nH]c12 (stereo not given)	HEK cytotox 35µM, NIH3T3 tox inconclusive
COCCN1C(=O)c2ccccc2C(C(=O)Nc2nc3ccccc3[nH]2)C12CCCCC2 (stereo not given)	HEK cytotox 79µM, NIH3T3 tox inconclusive
COCCN[C@@H]1C[C@@H]2c3[nH]c4ccccc4c3C[C@@H](C(=O)OC)N2[C@H](c2cccc(OC)c2)C1	HEK cytotox 22µM, NIH3T3 tox inconclusive, NPR1 antag inconclusive
O=C(c1ccccc1Cl)N1CCC2(CC1)CCN(CCc1ccccc1)c1ccccc1O2	HEK cytotox inconclusive, NIH3T3 tox inconclusive
Cn1ncc2c(C(=O)CCc3ccc(F)cc3)cc(-c3ccc(Cl)cc3Cl)nc21	HEK cytotox 35µM, NIH3T3 tox 32µM (no result: Luciferase inh, NPR1 antag)
O=C1CO[C@H]2CCN(Cc3cccnc3)CC[C@@H]2N1Cc1ccccc1	HEK cytotox inconclusive, NIH3T3 tox inconclusive
COC(=O)C1=C(C)N=C2SC=C(CC(=O)N3CCCC3)N2C1c1ccccc1Cl (stereo not given)	HEK cytotox inconclusive
